“And” between values parts separate entries of the source, which are not always exact repeats. Equal entries are not always repeated. Screen size: about 5,500 compounds; about 2,000 (36%) were called active. Inconclusive results (about 18%) are left out. Rule as the data show it: active = normalized growth mostly below about 0.91 (no sharp cut-off); inconclusive = no clear call, values can overlap the other calls; inactive = mostly above about 0.92. This is one part of the list.
Assay: chemical genetic growth profiling, strain panel (AID 1159580);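 also: tested at 20 µM; growth read once vehicle control cultures reached saturation at 30 °C; 1 = growth at the plate median or of vehicle wells; lower values mean less growth of the strain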
Details: growth OD

Measured: normalized growth

O=C(CCc1ccc(O)cc1)c1c(O)cc(O)cc1O
inactive: S. cerevisiae deletion strains, locus YJR075W, strain HOC1, active compounds read low 1.01 | S. cerevisiae deletion strains, locus YKL009W, strain mrt4, active compounds read low 1.03 | S. cerevisiae deletion strains, locus YKL068W, active compounds read low 1 | S. cerevisiae deletion strains, locus YKL085W, strain MDH1 (second series), active compounds read low 1.02 | S. cerevisiae deletion strains, locus YKL085W, strain MDH1, active compounds read low 1.02 | S. cerevisiae deletion strains, locus YKL160W, strain elf1, active compounds read low 0.978 | S. cerevisiae deletion strains, locus YKL190W, strain CNB1, active compounds read low 1.01 | S. cerevisiae deletion strains, locus YKR001C, strain vps1, active compounds read low 1.02 | S. cerevisiae deletion strains, locus YKR026C, strain gcn3, active compounds read low 1.01 | S. cerevisiae deletion strains, locus YKR091W, strain srl3, active compounds read low 1.01 | S. cerevisiae deletion strains, locus YLL001W, strain dnm1, active compounds read low 0.985 | S. cerevisiae deletion strains, locus YLL026W, active compounds read low 1.01 | S. cerevisiae deletion strains, locus YLL041C, strain sdh2, active compounds read low 1.02 | S. cerevisiae deletion strains, locus YLR027C, strain aat2, active compounds read low 1.01 | S. cerevisiae deletion strains, locus YLR039C, strain RIC1, active compounds read low 1.04 | S. cerevisiae deletion strains, locus YLR058C, strain SHM2, active compounds read low 1.01 | S. cerevisiae deletion strains, locus YLR102C, strain apc9, active compounds read low 1 | S. cerevisiae deletion strains, locus YLR113W, strain HOG1, active compounds read low 0.966 | S. cerevisiae deletion strains, locus YLR221C, strain rsa3, active compounds read low 1 | S. cerevisiae deletion strains, locus YLR258W, strain gsy2, active compounds read low 1.03 | S. cerevisiae deletion strains, locus YLR262C, strain YPT6 (second series), active compounds read low 1.02 | S. cerevisiae deletion strains, locus YLR262C, strain YPT6, active compounds read low 1.02 | S. cerevisiae deletion strains, locus YLR268W, strain sec22, active compounds read low 0.997 | S. cerevisiae deletion strains, locus YLR320W, strain mms22, active compounds read low 1.02 | S. cerevisiae deletion strains, locus YLR330W, strain CHS5, active compounds read low 1.01 | S. cerevisiae deletion strains, locus YLR342W, strain FKS1 (second series), active compounds read low 1.02 | S. cerevisiae deletion strains, locus YLR342W, strain FKS1, active compounds read low 1.01 | S. cerevisiae deletion strains, locus YLR357W, strain rsc2, active compounds read low 0.955 | S. cerevisiae deletion strains, locus YLR370C, strain arc18, active compounds read low 1.01 | S. cerevisiae deletion strains, locus YLR371W, strain rom2, active compounds read low 1 | S. cerevisiae deletion strains, locus YLR384C, strain iki3, active compounds read low 1.02 | S. cerevisiae deletion strains, locus YLR418C, strain cdc73, active compounds read low 0.991 | S. cerevisiae deletion strains, locus YML016C, strain PPZ1, active compounds read low 1.01 | S. cerevisiae deletion strains, locus YML032C, strain rad52, active compounds read low 1.07 | S. cerevisiae deletion strains, locus YML120C, strain ndi1, active compounds read low 1.01 | S. cerevisiae deletion strains, locus YML124C, strain tub3, active compounds read low 1.01 | S. cerevisiae deletion strains, locus YMR058W, strain fet3, active compounds read low 0.968 | S. cerevisiae deletion strains, locus YMR078C, strain ctf18, active compounds read low 1.02 | S. cerevisiae deletion strains, locus YMR125W, strain sto1, active compounds read low 1 | S. cerevisiae deletion strains, locus YMR129W, active compounds read low 1.02 | S. cerevisiae deletion strains, locus YMR205C, strain PFK2, active compounds read low 1.01 | S. cerevisiae deletion strains, locus YMR223W, strain ubp8, active compounds read low 1.04 | S. cerevisiae deletion strains, locus YMR231W, strain pep5, active compounds read low 0.988 | S. cerevisiae deletion strains, locus YMR263W, strain SAP30, active compounds read low 0.991 | S. cerevisiae deletion strains, locus YMR307W, strain GAS1, active compounds read low 0.986 and 1.01 | S. cerevisiae deletion strains, locus YNL067W, strain RPL9B, active compounds read low 0.994 | S. cerevisiae deletion strains, locus YNL071W, strain lat1, active compounds read low 1.03 | S. cerevisiae deletion strains, locus YNL128W, strain TEP1, active compounds read low 0.995 | S. cerevisiae deletion strains, locus YNL153C, strain GIM3, active compounds read low 0.991 and 0.975 | S. cerevisiae deletion strains, locus YNL175C, strain NOP13, active compounds read low 1 | S. cerevisiae deletion strains, locus YNL183C, strain NPR1, active compounds read low 0.947 | S. cerevisiae deletion strains, locus YNL197C, strain WHI3, active compounds read low 1 | S. cerevisiae deletion strains, locus YNL209W, strain ssb2, active compounds read low 1 | S. cerevisiae deletion strains, locus YNL224C, strain SQS1, active compounds read low 0.997 | S. cerevisiae deletion strains, locus YNL233W, strain BNI4, active compounds read low 0.985 | S. cerevisiae deletion strains, locus YNL248C, strain rpa49, active compounds read low 1.03 | S. cerevisiae deletion strains, locus YNL250W, strain rad50, active compounds read low 1.03 | S. cerevisiae deletion strains, locus YNL271C, strain bni1, active compounds read low 1.01 | S. cerevisiae deletion strains, locus YNL298W, strain CLA4, active compounds read low 1.03 | S. cerevisiae deletion strains, locus YNL307C, strain MCK1, active compounds read low 1.03 | S. cerevisiae deletion strains, locus YNL322C, strain KRE1 (second series), active compounds read low 0.978 | S. cerevisiae deletion strains, locus YNL322C, strain KRE1, active compounds read low 1 and 0.999 | S. cerevisiae deletion strains, locus YNR049C, strain mso1, active compounds read low 1.01 | S. cerevisiae deletion strains, locus YNR052C, strain pop2, active compounds read low 1.02 | S. cerevisiae deletion strains, locus YOL006C, strain TOP1, active compounds read low 1.02 | S. cerevisiae deletion strains, locus YOL012C, strain htz1 0.845 | S. cerevisiae deletion strains, locus YOL147C, strain pex11, active compounds read low 1.01 | S. cerevisiae deletion strains, locus YOR001W, strain rrp6, active compounds read low 1.03 | S. cerevisiae deletion strains, locus YOR061W, strain CKA2, active compounds read low 0.998 | S. cerevisiae deletion strains, locus YOR069W, strain VPS5, active compounds read low 0.995 | S. cerevisiae deletion strains, locus YOR070C, strain gyp1, active compounds read low 1.02 | S. cerevisiae deletion strains, locus YOR080W, strain dia2, active compounds read low 1.01 | S. cerevisiae deletion strains, locus YOR083W, strain WHI5 (second series), active compounds read low 1.01 | S. cerevisiae deletion strains, locus YOR083W, strain WHI5, active compounds read low 0.982 | S. cerevisiae deletion strains, locus YOR106W, strain vam3, active compounds read low 1.02 | S. cerevisiae deletion strains, locus YOR136W, strain idh2, active compounds read low 1.02 | S. cerevisiae deletion strains, locus YOR144C, strain elg1, active compounds read low 1 | S. cerevisiae deletion strains, locus YOR184W, strain ser1, active compounds read low 1.07 | S. cerevisiae deletion strains, locus YOR231W, strain MKK1, active compounds read low 0.983 | S. cerevisiae deletion strains, locus YOR265W, strain rbl2, active compounds read low 1 | S. cerevisiae deletion strains, locus YOR270C, strain vph1, active compounds read low 1.06 | S. cerevisiae deletion strains, locus YOR290C, strain snf2, active compounds read low 0.982 | S. cerevisiae deletion strains, locus YOR316C, strain cot1, active compounds read low 0.996 | S. cerevisiae deletion strains, locus YPL051W, strain arl3, active compounds read low 0.983 | S. cerevisiae deletion strains, locus YPL055C, strain LGE1, active compounds read low 0.992 and 1.01 | S. cerevisiae deletion strains, locus YPL078C, strain atp4, active compounds read low 1 | S. cerevisiae deletion strains, locus YPL106C, strain sse1, active compounds read low 0.976 | S. cerevisiae deletion strains, locus YPL240C, strain hsp82, active compounds read low 1.01 | S. cerevisiae deletion strains, locus YPL241C, strain CIN2, active compounds read low 1 | S. cerevisiae deletion strains, locus YPL256C, strain CLN2, active compounds read low 0.961 | S. cerevisiae deletion strains, locus YPR119W, strain clb2, active compounds read low 1.01 | S. cerevisiae deletion strains, locus YPR141C, strain kar3, active compounds read low 1.02 | S. cerevisiae deletion strains, locus YPR163C, strain tif3, active compounds read low 1.02 | S. cerevisiae deletion strains, locus YPR167C, strain met16, active compounds read low 1.01 | S. cerevisiae deletion strains, strain wtn01, active compounds read low 0.978 | S. cerevisiae strains, strain wild type, active compounds read low 0.998

— PubChem BioAssay AID1159580 (chemical genetic matrix, 2015)
